Data taken from publication PMC11574364.

What was measured:
Assay in all cases: protein domain microarray probed with biotinylated miRNA; Domain array: 20 mM Tris-HCl pH 7.4, 200 mM KCl, 0.2 mM EDTA, 0.05% NP40, 2 ug/ul heparin, overnight 4 C. ORF array: PBS pH 7.0 with RNase inhibitor, 100 ng RNA; high values mean tight binding
Details in all cases: ssRNA
[1] = target: T1, STAU2(4) (Homo sapiens, UniProt Q9NUL3)
T1 sequence: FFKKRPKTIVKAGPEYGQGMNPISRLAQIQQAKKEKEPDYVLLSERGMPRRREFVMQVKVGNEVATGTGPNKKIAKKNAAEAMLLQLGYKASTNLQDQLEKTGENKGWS

[2] = target: T2, RBM19(1) (Homo sapiens, UniProt Q9Y4C8)
T2 sequence: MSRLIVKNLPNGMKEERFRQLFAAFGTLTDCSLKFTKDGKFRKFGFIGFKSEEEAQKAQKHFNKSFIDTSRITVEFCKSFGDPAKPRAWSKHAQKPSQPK

[3] = target: T3, RBM11 (Homo sapiens, UniProt P57052)
T3 sequence: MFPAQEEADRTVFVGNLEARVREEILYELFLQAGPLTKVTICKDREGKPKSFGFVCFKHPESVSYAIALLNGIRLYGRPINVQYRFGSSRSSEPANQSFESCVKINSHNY

[4] = target: T4, REXON (Homo sapiens, UniProt Q96IC2)
T4 sequence: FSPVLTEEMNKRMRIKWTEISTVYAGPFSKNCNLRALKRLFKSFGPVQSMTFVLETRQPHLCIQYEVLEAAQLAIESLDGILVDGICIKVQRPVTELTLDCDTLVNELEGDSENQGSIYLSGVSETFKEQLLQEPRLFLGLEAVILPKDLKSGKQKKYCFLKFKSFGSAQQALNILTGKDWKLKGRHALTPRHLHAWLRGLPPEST

[5] = target: IGF2BP2(1-2) (Homo sapiens, UniProt Q9Y6M1)
Sequence of IGF2BP2(1-2) (Q9Y6M1 176-362): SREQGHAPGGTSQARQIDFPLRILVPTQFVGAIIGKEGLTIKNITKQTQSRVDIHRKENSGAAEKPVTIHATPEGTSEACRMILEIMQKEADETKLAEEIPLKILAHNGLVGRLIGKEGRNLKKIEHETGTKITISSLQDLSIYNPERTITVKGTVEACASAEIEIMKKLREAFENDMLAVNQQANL

[6] = target: FXR1(1-2) (Homo sapiens, UniProt P51114)
Sequence of FXR1(1-2) (P51114 201-372): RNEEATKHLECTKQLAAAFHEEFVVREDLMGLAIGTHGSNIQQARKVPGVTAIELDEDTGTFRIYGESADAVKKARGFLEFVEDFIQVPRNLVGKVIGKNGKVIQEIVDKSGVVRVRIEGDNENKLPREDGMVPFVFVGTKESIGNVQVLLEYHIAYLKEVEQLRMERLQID

[7] = target: RBPMS (Homo sapiens, UniProt Q93062)
Sequence of RBPMS (Q93062 1-125): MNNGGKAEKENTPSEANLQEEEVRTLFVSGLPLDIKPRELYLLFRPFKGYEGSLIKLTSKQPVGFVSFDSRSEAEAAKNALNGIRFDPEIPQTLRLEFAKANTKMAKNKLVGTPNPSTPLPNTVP

[8] = target: T5, TRA2B (Homo sapiens, UniProt P62995)
T5 sequence: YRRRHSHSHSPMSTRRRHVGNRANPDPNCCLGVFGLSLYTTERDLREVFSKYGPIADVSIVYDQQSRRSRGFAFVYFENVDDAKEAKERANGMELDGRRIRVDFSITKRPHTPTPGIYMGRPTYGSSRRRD

[9] = target: T6, SFRS12 (Homo sapiens, UniProt Q8WXA9)
T6 sequence: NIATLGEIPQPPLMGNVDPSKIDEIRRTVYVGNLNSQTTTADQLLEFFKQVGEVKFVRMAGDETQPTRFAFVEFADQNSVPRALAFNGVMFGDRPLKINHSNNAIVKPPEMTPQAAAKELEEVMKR

[10] = target: RBMXL3 (Homo sapiens, UniProt Q8N7X1)
Sequence of RBMXL3 (Q8N7X1 1-110): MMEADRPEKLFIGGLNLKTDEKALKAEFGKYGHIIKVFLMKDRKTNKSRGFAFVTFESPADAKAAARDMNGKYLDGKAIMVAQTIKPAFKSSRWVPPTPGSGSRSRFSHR

[11] = target: ROD1(3-4) (Homo sapiens, UniProt O95758)
Sequence of ROD1(3-4) (O95758 340-552): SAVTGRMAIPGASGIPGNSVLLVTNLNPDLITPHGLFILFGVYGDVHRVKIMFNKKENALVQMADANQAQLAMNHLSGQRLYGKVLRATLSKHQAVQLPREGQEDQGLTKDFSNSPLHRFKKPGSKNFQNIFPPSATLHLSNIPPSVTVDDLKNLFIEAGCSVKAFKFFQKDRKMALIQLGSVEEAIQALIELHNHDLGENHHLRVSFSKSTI

[12] = target: T7, PSPC1 (Homo sapiens, UniProt Q8WXF1)
T7 sequence: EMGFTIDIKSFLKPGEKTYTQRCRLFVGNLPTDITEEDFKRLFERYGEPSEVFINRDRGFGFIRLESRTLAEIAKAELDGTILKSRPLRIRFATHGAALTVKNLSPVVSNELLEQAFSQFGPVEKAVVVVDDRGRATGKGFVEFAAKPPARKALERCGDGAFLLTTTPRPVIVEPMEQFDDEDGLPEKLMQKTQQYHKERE

[13] = target: T8, TDRD10 (Homo sapiens, UniProt Q5VZ19)
T8 sequence: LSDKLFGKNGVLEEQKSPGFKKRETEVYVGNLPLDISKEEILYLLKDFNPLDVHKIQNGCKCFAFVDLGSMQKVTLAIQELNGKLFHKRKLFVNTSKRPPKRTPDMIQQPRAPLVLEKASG

[14] = target: T9, MASK-BP3 (Homo sapiens, UniProt Q8IWZ3)
T9 sequence: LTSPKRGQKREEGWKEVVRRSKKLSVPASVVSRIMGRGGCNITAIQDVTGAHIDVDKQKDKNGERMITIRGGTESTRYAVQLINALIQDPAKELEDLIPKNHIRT

[15] = target: T10, TRA2A (Homo sapiens, UniProt Q13595)
T10 sequence: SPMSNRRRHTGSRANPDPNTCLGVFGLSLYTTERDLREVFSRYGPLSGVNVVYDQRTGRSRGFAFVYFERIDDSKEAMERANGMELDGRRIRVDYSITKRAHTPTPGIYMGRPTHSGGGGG

[16] = target: T11, SFRS7 (Homo sapiens, UniProt Q16629)
T11 sequence: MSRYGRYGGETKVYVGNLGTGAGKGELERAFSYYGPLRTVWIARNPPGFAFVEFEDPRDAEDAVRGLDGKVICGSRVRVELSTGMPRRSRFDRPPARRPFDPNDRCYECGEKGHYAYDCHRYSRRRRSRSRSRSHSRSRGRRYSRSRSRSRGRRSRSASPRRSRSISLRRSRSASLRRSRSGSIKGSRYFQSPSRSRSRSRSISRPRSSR

[17] = target: snRNP 70 (Homo sapiens, UniProt P08621)
Sequence of snRNP 70 (P08621 80-205): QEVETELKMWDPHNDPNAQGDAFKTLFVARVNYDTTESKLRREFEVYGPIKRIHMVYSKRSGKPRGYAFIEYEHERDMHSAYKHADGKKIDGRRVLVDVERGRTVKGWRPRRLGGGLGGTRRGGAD

[18] = target: SRRP35 (Homo sapiens, UniProt Q8WXF0)
Sequence of SRRP35 (Q8WXF0 1-120): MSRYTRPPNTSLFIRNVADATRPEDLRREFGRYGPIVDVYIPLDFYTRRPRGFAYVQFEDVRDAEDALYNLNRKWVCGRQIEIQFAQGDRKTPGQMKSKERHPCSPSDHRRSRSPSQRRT

[19] = target: RDBP (Homo sapiens, UniProt P18615)
Sequence of RDBP (P18615 240-355): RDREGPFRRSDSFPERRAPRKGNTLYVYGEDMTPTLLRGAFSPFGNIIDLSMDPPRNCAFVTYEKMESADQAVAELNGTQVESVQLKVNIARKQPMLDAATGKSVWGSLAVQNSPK

[20] = target: T12, RAVER1 (Homo sapiens, UniProt Q8IY67)
T12 sequence: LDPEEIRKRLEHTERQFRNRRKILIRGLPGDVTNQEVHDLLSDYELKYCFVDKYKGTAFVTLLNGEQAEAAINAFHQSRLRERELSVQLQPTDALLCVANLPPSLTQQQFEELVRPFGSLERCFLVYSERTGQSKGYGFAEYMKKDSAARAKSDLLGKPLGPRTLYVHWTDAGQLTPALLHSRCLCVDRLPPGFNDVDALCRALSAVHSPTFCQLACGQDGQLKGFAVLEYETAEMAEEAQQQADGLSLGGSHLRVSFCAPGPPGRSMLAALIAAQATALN

AGAGGUAGUAGGUUGCAUAGUU
binding signal [1]: 100.36 ± 0.0283 fluorescence intensity
binding signal [2]: 400 ± 17.2 fluorescence intensity
binding signal [3]: 28 ± 4.14 fluorescence intensity
binding signal [4]: 106 ± 7.17 fluorescence intensity
binding signal [5]: 23 ± 1.49 fluorescence intensity
binding signal [6]: 46.8 ± 0.523 fluorescence intensity
binding signal [7]: 754 ± 55.2 fluorescence intensity
binding signal [8]: 1220 ± 41.8 fluorescence intensity
binding signal [9]: 364 ± 21 fluorescence intensity
binding signal [10]: 1850 ± 54 fluorescence intensity
binding signal [11]: 331 ± 55.6 fluorescence intensity
binding signal [12]: 38.8 ± 3.2 fluorescence intensity
binding signal [13]: 85.7 ± 8.76 fluorescence intensity
binding signal [14]: 50.1 ± 3.32 fluorescence intensity
binding signal [15]: 230 ± 12.5 fluorescence intensity
binding signal [16]: 2902 ± 20.8 fluorescence intensity
binding signal [17]: 899.9 ± 8.8 fluorescence intensity
binding signal [18]: 735 ± 23.2 fluorescence intensity
binding signal [19]: 47.7 ± 4.8 fluorescence intensity

UGAGGUAGUAGGUUGUGUGGUU
binding signal [1]: 275.8 ± 2.53 fluorescence intensity
binding signal [2]: 592 ± 96.6 fluorescence intensity
binding signal [3]: 26.6 ± 2.58 fluorescence intensity
binding signal [20]: 22.3 ± 5.17 fluorescence intensity
binding signal [4]: 198.5 ± 0.0919 fluorescence intensity
binding signal [5]: 31.4 ± 2.92 fluorescence intensity
binding signal [6]: 436 ± 32.2 fluorescence intensity
binding signal [7]: 168 ± 4.32 fluorescence intensity
binding signal [8]: 748 ± 54 fluorescence intensity
binding signal [9]: 314 ± 21.7 fluorescence intensity
binding signal [10]: 1280 ± 38.3 fluorescence intensity
binding signal [11]: 569 ± 20.9 fluorescence intensity
binding signal [12]: 84.7 ± 9.68 fluorescence intensity
binding signal [13]: 210 ± 41.3 fluorescence intensity
binding signal [14]: 131 ± 1.63 fluorescence intensity
binding signal [15]: 341 ± 41.5 fluorescence intensity
binding signal [16]: 1968 ± 10.4 fluorescence intensity
binding signal [17]: 1170 ± 58.7 fluorescence intensity
binding signal [18]: 643.6 ± 5.9 fluorescence intensity
binding signal [19]: 78.9 ± 4.14 fluorescence intensity

UAGCUUAUCAGACUGAUGUUGA
binding signal [2]: 37.3 ± 6.15 fluorescence intensity
binding signal [6]: 31.1 ± 0.919 fluorescence intensity
binding signal [9]: 30.2 ± 10.4 fluorescence intensity
binding signal [10]: 308 ± 16.9 fluorescence intensity
binding signal [11]: 94.4 ± 48.7 fluorescence intensity
binding signal [16]: 1190 ± 28.1 fluorescence intensity
binding signal [17]: 44 ± 10.4 fluorescence intensity
binding signal [18]: 54.02 ± 0.29 fluorescence intensity
binding signal [19]: 20.3 ± 0.262 fluorescence intensity

UGAGGUAGUAGGUUGUAUAGUU
binding signal [1]: 31.34 ± 0.269 fluorescence intensity
binding signal [2]: 132 ± 21 fluorescence intensity
binding signal [20]: 21.1 ± 4.28 fluorescence intensity
binding signal [4]: 30.1 ± 0.375 fluorescence intensity
binding signal [6]: 34.3 ± 0.7 fluorescence intensity
binding signal [7]: 63.4 ± 5.39 fluorescence intensity
binding signal [8]: 97.2 ± 22.2 fluorescence intensity
binding signal [9]: 44.9 ± 2.62 fluorescence intensity
binding signal [10]: 500 ± 52.7 fluorescence intensity
binding signal [11]: 92.7 ± 10.2 fluorescence intensity
binding signal [14]: 26.2 ± 1.21 fluorescence intensity
binding signal [15]: 25 ± 0.552 fluorescence intensity
binding signal [16]: 896.5 ± 2.67 fluorescence intensity
binding signal [17]: 179 ± 52.5 fluorescence intensity
binding signal [18]: 206 ± 15.3 fluorescence intensity
binding signal [19]: 25 ± 1.67 fluorescence intensity

UGAGGUAGUAGGUUGUAUGGUU
binding signal [1]: 168 ± 2.52 fluorescence intensity
binding signal [2]: 519 ± 35.8 fluorescence intensity
binding signal [3]: 36.7 ± 5.74 fluorescence intensity
binding signal [20]: 26.62 ± 0.0495 fluorescence intensity
binding signal [4]: 102 ± 6.23 fluorescence intensity
binding signal [5]: 26.07 ± 0.24 fluorescence intensity
binding signal [6]: 95 ± 11.4 fluorescence intensity
binding signal [7]: 145 ± 43.8 fluorescence intensity
binding signal [8]: 1050 ± 32.8 fluorescence intensity
binding signal [9]: 264 ± 26.8 fluorescence intensity
binding signal [10]: 1320 ± 44.2 fluorescence intensity
binding signal [11]: 385 ± 82.6 fluorescence intensity
binding signal [12]: 26.1 ± 0.75 fluorescence intensity
binding signal [13]: 161 ± 58.1 fluorescence intensity
binding signal [14]: 71.6 ± 1.19 fluorescence intensity
binding signal [15]: 311 ± 4.77 fluorescence intensity
binding signal [16]: 2173 ± 16.3 fluorescence intensity
binding signal [17]: 1010 ± 40.3 fluorescence intensity
binding signal [18]: 570 ± 27.1 fluorescence intensity
binding signal [19]: 52.2 ± 3.22 fluorescence intensity

CAGUGCAAUGAUGAAAGGGCAU
binding signal [1]: 92.53 ± 0.0283 fluorescence intensity
binding signal [2]: 249 ± 33.6 fluorescence intensity
binding signal [3]: 25.7 ± 8.53 fluorescence intensity
binding signal [4]: 88.4 ± 1.34 fluorescence intensity
binding signal [5]: 24.1 ± 3.02 fluorescence intensity
binding signal [6]: 111.8 ± 0.544 fluorescence intensity
binding signal [7]: 844 ± 72.7 fluorescence intensity
binding signal [8]: 656 ± 15.9 fluorescence intensity
binding signal [9]: 243 ± 4.09 fluorescence intensity
binding signal [10]: 1130 ± 24.3 fluorescence intensity
binding signal [11]: 241 ± 7.52 fluorescence intensity
binding signal [13]: 33.1 ± 2.64 fluorescence intensity
binding signal [14]: 42.16 ± 0.219 fluorescence intensity
binding signal [15]: 126 ± 1.75 fluorescence intensity
binding signal [16]: 2185 ± 2.91 fluorescence intensity
binding signal [17]: 453 ± 34.9 fluorescence intensity
binding signal [18]: 882 ± 24.2 fluorescence intensity
binding signal [19]: 43.1 ± 3.73 fluorescence intensity
